KinaseGlo FLuc = Counterscreen for Luciferase (Kinase-Glo TM) Inhibition; Luciferin 4-monooxygenase (Photuris pensylvanica), Q27757; Kinase-Glo luciferase, ATP luminescence, 8 min; Potency, µM (top dose mostly 38.3 µM), usual class: inhibitors; 0.28% of 200,000 active; note: nearly all actives have a fitted effect of over 60% in size
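Compound is pinned into ATP-containing buffer (10 uM ATP, imidazole pH 7.2, 7 mM MgCl2). Kinase-Glo luciferase reagent is then added. Light output is recorded following an 8-min room-temperature incubation.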
VP16 counter = VP16 counterscreen qHTS for inhibitors of ROR gamma transcriptional activity. Drosophila S2 Gal4-VP16 UAS-luciferase, luminescence, 20 h. Potency, µM (series often up to 53.6 µM), usual class: inhibitors. 3.5% of 310,000 active. AID 2546, 2010;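 note: Gal4-VP16 expression switched on by copper sulfate through the metallothionein promoter; nearly all actives have a fitted effect of over 50% in size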
RORgamma inh = qHTS for inhibitors of ROR gamma transcriptional activity. Nuclear receptor ROR-gamma (Mus musculus), P51450. Drosophila S2 Gal4-RORgamma UAS-luciferase reporter, 20 h. Potency, µM (doses to about 53.6 µM), usual class: inhibitors. 5.4% of 310,000 active; note: nearly all actives have a fitted effect of over 60% in size
Target sequence (P51450 whole entry, looked up, the tested form may be a part): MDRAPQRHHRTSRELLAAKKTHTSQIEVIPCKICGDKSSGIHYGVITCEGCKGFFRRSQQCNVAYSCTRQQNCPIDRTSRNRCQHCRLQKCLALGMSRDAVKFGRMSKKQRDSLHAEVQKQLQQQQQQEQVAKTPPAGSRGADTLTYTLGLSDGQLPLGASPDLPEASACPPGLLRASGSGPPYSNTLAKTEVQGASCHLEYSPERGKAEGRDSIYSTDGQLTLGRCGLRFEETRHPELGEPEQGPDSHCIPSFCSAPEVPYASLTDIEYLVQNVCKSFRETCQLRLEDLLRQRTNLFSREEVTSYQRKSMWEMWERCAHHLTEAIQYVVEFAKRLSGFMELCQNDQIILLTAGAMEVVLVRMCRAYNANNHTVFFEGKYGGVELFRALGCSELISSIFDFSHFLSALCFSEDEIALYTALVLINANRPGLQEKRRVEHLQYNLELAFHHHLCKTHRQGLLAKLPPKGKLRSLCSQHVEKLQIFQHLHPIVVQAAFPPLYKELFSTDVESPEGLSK
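Schneider cells (Drosophila), stable Gal4 DBD–ROR gamma + UAS-luc; 1 hr cmpd preincubation; Cu2+ induction 700 uM final; 20 hr ambient; luminescence.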
Large screens that a line does not name were inactive. Shown are actives, neighbours in structure and some others; about 6.4% of the full set was active somewhere. Calls come from the whole dose curve; as a rule, active = well fitted curve in the direction sought with a large enough effect; inconclusive = small, poorly fitted or top-dose-only effect, or another doubt; inactive = no such curve, though single readings can be large; an effect the other way counts as inactive or inconclusive.

COc1ccc(NC(=S)N2CCC(C(O)(c3ccccc3)c3ccccc3)CC2)cc1	VP16 counter inconclusive, RORgamma inh inconclusive
C=CCn1c(SCC(=O)NCC)nc2sc3c(c2c1=O)CCC3	none (no result: KinaseGlo FLuc)
S=c1[nH]ccn1-c1cccc(Cl)c1Cl	VP16 counter inconclusive, RORgamma inh 7.9µM (no result: KinaseGlo FLuc)
O=C(C1CCCN1S(=O)(=O)c1ccc(Cl)cc1)N1CCCCC1 (configuration not stated)	none (no result: KinaseGlo FLuc)
CC1=C(C(=O)OC(C)C)C(c2cccc([N+](=O)[O-])c2)n2c(cc(=O)[nH]c2=S)N1 (configuration not stated)	RORgamma inh 13µM
Cc1ccc(C(=O)OCC(=O)c2cc(C)n(CC3CCCO3)c2C)cc1 (configuration not stated)	RORgamma inh inconclusive
Cc1cc(C)n2c(nc3ccccc32)c1C(=O)NN	none (no result: KinaseGlo FLuc)
Clc1ccc(Sc2cc(Cl)c(Cl)cc2Cl)cc1	none (no result: KinaseGlo FLuc)
CCC(C)C(NC(=O)C(C)NC(=O)CNC(=O)OC(C)(C)C)C(N)=O (configuration not stated)	none
O=C(N/N=C/c1ccccn1)c1cc(-c2ccc(Br)cc2)nc2ccccc12	VP16 counter 1.1µM, RORgamma inh 0.63µM (no result: KinaseGlo FLuc)
CSc1nnc(NC(=O)c2nc(S(=O)(=O)Cc3cccc(C)c3)ncc2Cl)s1	VP16 counter 18µM, RORgamma inh inconclusive (no result: KinaseGlo FLuc)
CC(C)=CC1C(CO)C1(C)C (configuration not stated)	none
Cc1ccc(S(=O)(=O)N(C)c2nc3ccccc3[nH]c2=S)cc1	RORgamma inh 4.5µM (no result: KinaseGlo FLuc)
O=C(CSc1nnc(NC(=O)c2ccc(F)cc2)s1)NCc1ccco1	RORgamma inh inconclusive (no result: KinaseGlo FLuc)
CCNC(=S)N/N=C/c1ccc(OCC(=O)Nc2ccc(C)cc2)cc1	VP16 counter inconclusive, RORgamma inh 18µM
COc1cccc(NC(=O)c2cc3ccccc3o/c2=N\O)c1	VP16 counter 20µM, RORgamma inh 8.91µM (no result: KinaseGlo FLuc)
COC(=O)c1sccc1NC(=O)Nc1ccccc1Cl	none (no result: KinaseGlo FLuc)
CCC1CC=CC2C1C(=O)N(Cc1ccccc1)C2c1ccc(OC)c(Cl)c1 (configuration not stated)	VP16 counter inconclusive (no result: KinaseGlo FLuc)
O=C1C=C(c2cccs2)C[C@H](c2ccccc2)[C@H]1n1nnc([N+](=O)[O-])n1	RORgamma inh inconclusive
CN(C)CCCn1c(NC(=O)C2CCCCC2)nc2ccccc21	none (no result: VP16 counter)
Cc1ccc2cc3cc(C(=O)NC4CC4)oc3nc2c1	none (no result: KinaseGlo FLuc)
Cc1ccc(N(C(=O)CNC(=O)c2ccco2)C(C(=O)NC2CCCC2)c2ccncc2)cc1F (configuration not stated)	none (no result: KinaseGlo FLuc)
COc1cc(-c2nc3ccccn3c2/N=C/c2ccccc2)ccc1O	RORgamma inh 12.6µM
COC(=O)CSc1nc(C)c(C)c(C)c1C(N)=O	none
CC(=O)c1ccc(NC(=O)CSc2nnc(-c3ccco3)o2)cc1	none (no result: KinaseGlo FLuc)
O=C(CCN1CCCC1Cc1ccccc1)c1ccc2c(c1)OCCO2 (configuration not stated)	VP16 counter 5.62µM, RORgamma inh 5.01µM
CCOc1ccc(N(CC(=O)Nc2cccc(Cl)c2)S(=O)(=O)c2c(C)noc2C)cc1	VP16 counter 12.6µM, RORgamma inh 15.8µM
S=c1[nH]nc(-c2ccccc2)n1Cc1ccccc1	VP16 counter 14µM, RORgamma inh 2.5µM
CCOC(=O)C(C(=O)OCC)C(Nc1cccc(Br)c1)c1ccccc1 (configuration not stated)	VP16 counter inconclusive, RORgamma inh 11µM
Cc1ccccc1C(=O)NC(=S)N(C)C1CCCCC1	VP16 counter 2.82µM, RORgamma inh inconclusive (no result: KinaseGlo FLuc)
COc1ccc(-c2nn(-c3ccccc3)cc2CO)cc1	VP16 counter inconclusive, RORgamma inh inconclusive
O=Cc1ccc(OC(=O)CCCCC(=O)Oc2ccc(C=O)cc2)cc1	none (no result: KinaseGlo FLuc)
CC(Oc1ccccc1F)C(=O)NNC(=O)c1cc2ccccc2o1 (configuration not stated)	none (no result: KinaseGlo FLuc)
COc1ccccc1NC(=S)NC(C)=O	RORgamma inh 11.2µM
Cc1cccc(Nc2nc(-c3ccc(F)c(C)c3)cs2)n1	VP16 counter inconclusive (no result: KinaseGlo FLuc)
C=CCNc1nc(N)c([N+](=O)[O-])c(NCCO)n1	none (no result: KinaseGlo FLuc)
Cc1ccnc(NS(=O)(=O)c2ccc(-n3cccn3)cc2)c1	none (no result: KinaseGlo FLuc)
O=C(Cc1ccc(Cl)cc1)c1c[nH]c(C(=O)NCCCn2ccnc2)c1	none
Cc1cc(NC(=O)CSc2nc3c(C)c(C)ccc3cc2C)no1	none (no result: KinaseGlo FLuc)
COc1ccc(C2CC(O)(c3ccccc3)Oc3c(C)ccc(C)c32)cc1 (configuration not stated)	VP16 counter 12.6µM, RORgamma inh inconclusive (no result: KinaseGlo FLuc)
CCCCCC1(C)NC(=S)N(c2ccccc2)N1 (configuration not stated)	VP16 counter inconclusive, RORgamma inh inconclusive
COCCn1c(=O)c(-c2cccc(C#N)c2)nc2cnc(Oc3ccc(OC)cc3)nc21	RORgamma inh inconclusive (no result: KinaseGlo FLuc)
CCCCN=C(Nc1ccc(Cl)cc1)c1cccnc1	none
O=C(CC1C(=O)N(c2ccccc2)C(=O)N1C1CCCCC1)Nc1ccccc1 (configuration not stated)	none
COc1cc2c(cc1OC)C(c1ccc(-c3ccc(Cl)c(Cl)c3)o1)=NCC2	VP16 counter inconclusive, RORgamma inh 12.6µM
CCN(CC)S(=O)(=O)c1ccc(C(=O)N2CCN(c3ncccn3)CC2)cc1	none (no result: KinaseGlo FLuc)
CO[C@H]1COC(=O)[C@H](C)NC(=O)[C@@H](C)COC(=O)[C@H]2CCCN2C(=O)C/C=C\[C@H]1C	none (no result: KinaseGlo FLuc)
CC(C)[C@@H](CC(=O)N[C@@H]1CCCC[C@H]1C(=O)N[C@H](CC(=O)N[C@@H](CCC(=O)O)CC(=O)O)Cc1ccccc1)NC(=O)C[C@H](Cc1ccccc1)NC(=O)[C@@H]1CNCC[C@H]1N	none
CCOc1ccc(C(=O)NC(=S)Nc2ccccc2N2CCOCC2)cc1Br	VP16 counter 4.47µM, RORgamma inh 3.16µM
COC(=O)N/N=C/c1cccc([N+](=O)[O-])c1	none (no result: KinaseGlo FLuc)
CCOC(=O)NC(=O)CSc1nnc(C2CC2)n1Cc1ccco1	none
Cc1cc(CN2CCC(n3nccc3NC(=O)c3ccccc3Cl)CC2)cc(C)c1O	none (no result: KinaseGlo FLuc)
COc1ccc(-c2[nH]ncc2-c2ccc(Cl)cc2)c(O)c1	VP16 counter inconclusive, RORgamma inh 8.91µM
O=C(/C=C/c1ccc(Cl)c([N+](=O)[O-])c1)Nc1ccc(N2CCCC2)cc1	none
O=c1[nH]cnc(O)c1C(c1cccc([N+](=O)[O-])c1)c1c(O)nc[nH]c1=O	none (no result: KinaseGlo FLuc)
Cc1cc(C(=O)N/N=C/c2cc(Br)cc(Br)c2OC(=O)c2ccccc2)n[nH]1	none
N/C(=N\OC(=O)/C=C/c1ccccc1)c1ccccn1	KinaseGlo FLuc 11.2µM
Cc1cc(C)nc(SCc2cn3c(C)cccc3n2)n1	RORgamma inh inconclusive (no result: KinaseGlo FLuc)
O=C(NCc1ccc(Cl)cc1)C(=O)c1cn(CC(=O)N2CCOCC2)c2ccccc12	none (no result: KinaseGlo FLuc)
COc1ccc(OCc2n[nH]c(=S)o2)cc1	VP16 counter inconclusive, RORgamma inh inconclusive
NC(=O)NCC(c1ccccc1)C1CCCCC1 (configuration not stated)	none (no result: KinaseGlo FLuc)
S=c1[nH]nc(COc2ccc(Cl)cc2)o1	VP16 counter inconclusive, RORgamma inh 6.3µM
O=C(CCCCC(=O)NC1CCCC1)NC1CCCC1	none
Cc1nn(CC(=O)N2CCN(c3ccccc3)CC2)c(=O)c2cccn12	none (no result: KinaseGlo FLuc)
O=C(Nc1nnc(-c2ccco2)o1)c1ccc(Cl)s1	VP16 counter 0.63µM, RORgamma inh 2µM (no result: KinaseGlo FLuc)
CCOc1ccccc1N1CC(C(=O)N2CCOCC2)CC1=O (configuration not stated)	none (no result: KinaseGlo FLuc)
O=C(c1ccncc1)N1CCC[C@@]2(CCN(c3cccc(-c4ccccc4)c3)C2)C1	none

Assay outcomes from PubChem.
